The full list was thinned out, with hits kept by preference.
miR-122 inh – activators of miR-122 sensor in Huh7 cells; hit rate 0.14% among 340,000; AID 623901; activation, % at 12.5 µM; Huh7 psiCHECK-miR122 Renilla luciferase sensor, 48 h;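 active = mean activation of 30% or more, with every replicate also reaching 30%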;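 note: 0% = median of neutral control wells and 100% = median of positive control wells; higher luciferase signal means stronger suppression of miR-122 activity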
Numbers without * were called inactive.

SMILES	miR-122 inh
CC(C)N1C(=O)CC(Nc2ccc(N3CCOCC3)cc2)C1=O (stereo not drawn)	-183
COc1ccccc1-c1ccc2c(c1)O[C@H](CN(C)S(=O)(=O)c1ccc(C)cc1)[C@H](C)CN([C@H](C)CO)S2(=O)=O	-55
COc1ccccc1-c1ccc2c(c1)O[C@H](CN(C)S(=O)(=O)c1ccc(C)cc1)[C@H](C)CN([C@@H](C)CO)S2(=O)=O	-33
CN1c2ccc(-c3cccc(F)c3)cc2[C@H]2[C@H](CCN2C(=O)c2ccccc2F)[C@H]1CO	-107
COc1ccc(S(=O)(=O)Nc2ccc3c(c2)C(=O)N([C@H](C)CO)C[C@@H](C)[C@@H](CN(C)S(=O)(=O)c2ccc(C)cc2)O3)cc1	-100
CN[C@H]1C[C@H]2c3[nH]c4ccc(-c5ccc(OC)cc5)cc4c3CCN2C(=O)[C@H]1[C@H](C)O	32*
Cc1ccc(Nc2nc(C(=O)NCc3ccco3)cs2)cc1	-162
CO[C@@H]1CN(C)C(=O)c2cc(NC(=O)c3ccc(F)cc3)ccc2OC[C@@H](C)N(C)C[C@H]1C	-3
C[C@H](CO)N1C[C@H](C)[C@H](CN(C)C)Oc2ncc(C#CC3CC3)cc2C1=O	0
C[C@H](CO)N1C[C@H](C)[C@@H](CN(C)Cc2ccc(C(=O)O)cc2)Oc2ncc(-c3ccc(F)cc3)cc2C1=O	4
C[C@H]1CN([C@@H](C)CO)C(=O)c2cc(C3=CCCCC3)cnc2O[C@H]1CN(C)Cc1ccccc1C(=O)O	-1
CC(C)C#Cc1cnc2c(c1)C(=O)N([C@H](C)CO)C[C@H](C)[C@H](CN(C)C(=O)CC1CC1)O2	-2
COc1ccc(C(=O)C2CCCN(Cc3cccn3-c3ccccn3)C2)c(OC)c1 (stereo not drawn)	60*
CC(C)C#Cc1ccc2c(c1)O[C@@H](CN(C)C(=O)CN(C)C)[C@H](C)CN([C@H](C)CO)S2(=O)=O	-3
CCC(=O)N(C)C[C@@H]1Oc2ncc(C#Cc3ccccc3OC)cc2C(=O)N([C@H](C)CO)C[C@H]1C	6
CO[C@H]1CN(C)C(=O)c2ccc(NC(=O)Nc3cccc(F)c3)cc2OC[C@H](C)N(C)C[C@H]1C	-11
COCC(=O)Nc1ccc2c(c1)C(=O)N(C)C[C@H](OC)[C@H](C)CN(C(=O)COC)[C@@H](C)CO2	-2
CCCC(=O)Nc1ccc2c(c1)C(=O)N(C)C[C@@H](OC)[C@H](C)CN(CCC)[C@H](C)CO2	-1
C[C@@H]1CN([C@H](C)CO)S(=O)(=O)c2ccc(-c3cccc(C(=O)N(C)C)c3)cc2O[C@@H]1CN(C)C(=O)Nc1ccccc1	-31
CCC(=O)N(C)C[C@@H]1Oc2cc(C#C[C@@H](C)O)ccc2S(=O)(=O)N([C@H](C)CO)C[C@H]1C	-5
C[C@H](CO)N1C[C@H](C)[C@H](CN(C)C(=O)CC2CC2)Oc2cc(-c3ccccc3)ccc2S1(=O)=O	-10
CC(C)NC(=O)N(C)C[C@@H]1Oc2cc(-c3ccccc3)ccc2S(=O)(=O)N([C@H](C)CO)C[C@@H]1C	0
C[C@H](CO)N1C[C@H](C)[C@H](CN(C)C(=O)NC2CCCCC2)Oc2ncc(-c3ccccc3F)cc2C1=O	3
CCCNC(=O)N1[C@H](CNC(=O)c2ccc(F)cc2)[C@H](c2ccccc2)[C@@H]1CO	42*
CC(C)NC(=O)N(C)C[C@@H]1Oc2cc(-c3ccccc3)ccc2S(=O)(=O)N([C@@H](C)CO)C[C@H]1C	-5
SMILES	miR-122 inh
CO[C@H]1CN(C)C(=O)c2cc(NC(=O)c3nc4ccccc4s3)ccc2OC[C@H](C)N(Cc2ccncc2)C[C@H]1C	-10
CCNC(=O)Nc1ccc2c(c1)C(=O)N(C)[C@H]1CC[C@H](CC(=O)Nc3cccc(F)c3)O[C@@H]1CO2	67*
C[C@H]1CN([C@@H](C)CO)C(=O)c2cc(C#Cc3ccccc3F)cnc2O[C@@H]1CN(C)C(=O)C1CCOCC1	-2
C[C@@H]1CN([C@@H](C)CO)S(=O)(=O)c2ccc(-c3ccc(C(=O)N(C)C)cc3)cc2O[C@@H]1CN(C)C	2
CNC[C@H]1Oc2ncc(C#CCC3CCCC3)cc2C(=O)N([C@H](C)CO)C[C@H]1C	4
O=C(COc1ccc(/C=N/NS(=O)(=O)c2ccccc2)cc1)Nc1ccc(F)cc1	36*
C[C@H](CO)N1C[C@H](C)[C@H](CN(C)C(=O)NC2CCCCC2)Oc2ncc(-c3cccc(C(F)(F)F)c3)cc2C1=O	33*
C[C@H](CO)N1C[C@H](C)[C@H](CN(C)Cc2ccc(C(=O)Nc3ccccc3N)cc2)Oc2ccc(NS(=O)(=O)c3ccccc3)cc2CC1=O	-145
CCCCC(=O)NC(c1ccccc1OC)c1ccc2cccnc2c1O (stereo not drawn)	46*
CO[C@@H]1CN(C)C(=O)c2cc(NC(=O)Nc3ccccc3)ccc2OC[C@@H](C)NC[C@@H]1C	-1
C[C@H](CO)N1C[C@H](C)[C@H](CN(C)Cc2ccccn2)Oc2ncc(C#Cc3ccc(F)cc3)cc2C1=O	9
C[C@H]1CN([C@@H](C)CO)C(=O)c2cc(/C=C/c3ccccc3)cnc2O[C@@H]1CN(C)C(=O)c1cccnc1	2
CC(C)C(=O)Nc1ccc2c(c1)C(=O)N(C)[C@@H]1CC[C@@H](CC(=O)N[C@H](C)c3ccccc3)O[C@@H]1CO2	70*
C[C@H](CO)N1C[C@H](C)[C@@H](CN(C)C)Oc2ncc(-c3cccc(C#N)c3)cc2C1=O	6
COc1cccc(C#Cc2ccc3c(c2)O[C@H](CN(C)S(=O)(=O)c2ccccc2F)[C@@H](C)CN([C@H](C)CO)S3(=O)=O)c1	-19
C[C@H]1CN([C@@H](C)CO)S(=O)(=O)c2ccc(-c3ccncc3)cc2O[C@H]1CN(C)C(=O)C1CC1	4
C[C@H]1CN([C@@H](C)CO)C(=O)c2cc(/C=C/c3ccccc3)cnc2O[C@H]1CN(C)C(=O)C1CCC1	5
CCCC(O)C#Cc1cnc2c(c1)C(=O)N([C@H](C)CO)C[C@H](C)[C@H](CN(C)Cc1ccccc1)O2 (stereo partly drawn)	-6
CO[C@H]1CN(C)C(=O)c2cc(NS(=O)(=O)CC(F)(F)F)ccc2OC[C@H](C)N(C)C[C@@H]1C	-9
C[C@H]1CN([C@@H](C)CO)C(=O)c2cc(-c3cncnc3)cnc2O[C@H]1CN(C)Cc1ccccc1	-3
C[C@H](CO)N1C[C@H](C)[C@@H](CN(C)Cc2ccc(C(F)(F)F)cc2)Oc2c(cccc2N(C)C)C1=O	-98
CCC(=O)N(C)C[C@H]1Oc2ncc(C#Cc3ccc(OC)cc3)cc2C(=O)N([C@@H](C)CO)C[C@H]1C	0
C[C@@H]1CN([C@@H](C)CO)S(=O)(=O)c2ccc(C#Cc3cccc(F)c3)cc2O[C@@H]1CN(C)C(=O)CN1CCOCC1	-3
COc1cccc(NC(=O)N(C)C[C@H]2Oc3ncc(C#Cc4ccccc4)cc3C(=O)N([C@@H](C)CO)C[C@H]2C)c1	5
C[C@@H]1CN([C@H](C)CO)S(=O)(=O)c2ccc(C#Cc3ccccc3)cc2O[C@H]1CN(C)S(=O)(=O)c1ccccc1F	-3
COc1ccc(CN(C)C[C@@H]2OCCCC[C@@H](C)Oc3ccc(NC(=O)c4ccccc4)cc3C(=O)N([C@H](C)CO)C[C@@H]2C)cc1	-95
O=C1CC(Sc2nnnn2-c2ccccc2)C(=O)N1c1cccc(Cl)c1 (stereo not drawn)	52*
C[C@H]1CN([C@@H](C)CO)C(=O)c2cc(-c3ccncc3)cnc2O[C@@H]1CN(C)C(=O)Cc1ccccn1	-2
CO[C@@H]1CN(C)C(=O)c2cc(NC(=O)Cc3ccccc3)ccc2OC[C@@H](C)N(CCc2ccccc2)C[C@H]1C	-4
COCC(=O)N(C)C[C@H]1Oc2ncc(/C=C/c3ccccc3)cc2C(=O)N([C@@H](C)CO)C[C@@H]1C	-3
